Source: PubChem BioAssay
Calls of active or inactive are those of the source. Unless noted, how the calls were made is not given here.

Assays:
[1] = compound effects on lung adenocarcinoma cell viability – A549, calcein-AM fluorescence, 48 h, basal, profiling panel (AID 1162); conditions: higher = more signal; further: test concentration not given here
[2] = compound effects on differentiated 3T3-L1 adipocyte viability – cell-based, 3T3-L1 adipocytes, calcein-AM fluorescence, 48 h, basal, profiling panel (AID 1163); conditions: 3T3-L1 adipocytes viability, higher = more signal; further: test concentration not given here
[3] = compound effects on hepatocellular carcinoma cell viability – HepG2, calcein-AM fluorescence, 48 h, basal, profiling panel (AID 1164); conditions: higher = more signal; further: test concentration not given here
[4] = compound effects on multiple myeloma cell viability – MM1S, calcein-AM fluorescence, 48 h, basal, profiling panel (AID 1165); conditions: higher = more signal; further: test concentration not given here
[5] = calcein-AM signal in unstimulated myeloma cells – cell-based, calcein-AM fluorescence, 48 h, PK04 Diversity Set, profiling panel (AID 1166); conditions: RPMI8226 myeloma viability, higher = more signal;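 further: cells grown under basal conditions without added stimulus; test concentration not given here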
[6] = JC-1 mitochondrial signal, unstimulated HepG2 cells – cell-based, JC-1 fluorescence, 24 h, 100 nL compound, profiling panel (AID 1167); conditions: HepG2 mitochondrial potential, higher = more signal; further: test concentration not given here
[7] = JC-1 mitochondrial signal, unstimulated adipocytes – cell-based, JC-1 fluorescence, 3T3-L1 adipocytes, 24 h, 100 nL compound, profiling panel (AID 1168); conditions: JC-1 mitochondrial fluorescence, higher = more signal, called active from +8 up or from −8 down; further: test concentration not given here
[8] = JC-1 mitochondrial signal, unstimulated myeloma cells – cell-based, JC-1 fluorescence, RPMI8226, 24 h, 100 nL compound, profiling panel (AID 1169); conditions: JC-1 mitochondrial potential fluorescence, higher = more signal; further: test concentration not given here
[9] = JC-1 mitochondrial signal, unstimulated MM1S myeloma – cell-based, JC-1 fluorescence, 24 h, 100 nL compound, profiling panel (AID 1170); conditions: MM1S mitochondrial potential, higher = more signal; further: test concentration not given here
[10] = resazurin metabolic signal in A549 cells – cell-based, resazurin fluorescence, 24 h, PK04 Diversity Set, profiling panel (AID 1171); conditions: A549 viability, higher = more signal, called active from +8 up or from −8 down; further: test concentration not given here
[11] = resazurin metabolic signal in HepG2 cells – cell-based, resazurin fluorescence, 24 h, PK04 Diversity Set, profiling panel (AID 1172); conditions: HepG2 viability, higher = more signal; further: test concentration not given here
[12] = budding yeast growth changes without added modifier – OD600, strain BY4716, 24 h, basal condition, primary screen (AID 1173); conditions: S. cerevisiae BY4716 growth, OD600, 24 h; higher = more signal, called active from +8 up or from −8 down
[13] = viability profiling in MM1S myeloma cells – cell-based, resazurin fluorescence, basal, 24 h, PK04 Diversity Set, profiling panel (AID 1174); conditions: higher = more signal, called active from +8 up or from −8 down; further: test concentration not given here
[14] = molecular target: Dihydroorotate dehydrogenase (quinone), mitochondrial (Plasmodium falciparum (isolate 3D7)) (UniProt Q08210); assay: inhibition of P. falciparum DHODH – biochemical, C-terminal His tag, absorbance 600 nm, primary screen (AID 1175); conditions: PfDHODH enzyme, DCIP absorbance 600 nm; higher = more signal, called active from +8 up or from −8 down;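 further: recombinant parasite enzyme with a five histidine tag at its C terminus; test concentration not given here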
Sequence of Dihydroorotate dehydrogenase (quinone), mitochondrial (Plasmodium falciparum (isolate 3D7)) (Q08210 whole entry, looked up): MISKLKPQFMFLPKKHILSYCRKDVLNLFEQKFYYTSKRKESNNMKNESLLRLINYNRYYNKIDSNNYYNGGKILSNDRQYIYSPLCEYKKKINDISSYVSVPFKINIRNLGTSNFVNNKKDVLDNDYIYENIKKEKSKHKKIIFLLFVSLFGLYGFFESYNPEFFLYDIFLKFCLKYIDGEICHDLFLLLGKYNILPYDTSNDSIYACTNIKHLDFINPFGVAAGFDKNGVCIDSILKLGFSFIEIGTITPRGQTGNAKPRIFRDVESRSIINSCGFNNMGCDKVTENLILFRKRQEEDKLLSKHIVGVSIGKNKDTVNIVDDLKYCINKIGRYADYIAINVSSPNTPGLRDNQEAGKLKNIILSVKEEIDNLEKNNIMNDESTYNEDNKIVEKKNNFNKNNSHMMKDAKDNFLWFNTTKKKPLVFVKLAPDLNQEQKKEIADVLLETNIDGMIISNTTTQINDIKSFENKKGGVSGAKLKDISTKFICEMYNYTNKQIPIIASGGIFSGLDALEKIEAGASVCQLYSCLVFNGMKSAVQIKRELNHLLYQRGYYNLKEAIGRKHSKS

[15] = inhibition of PAO1 biofilm formation – strain PAO1, LB-PBS medium, absorbance 600 nm, primary screen (AID 1176); further: test concentration not given here; conditions: P. aeruginosa PAO1 growth/biofilm, A600, 12 h; higher = more signal
[16] = growth modulation of vineyard yeast isolate – strain RM11-1a, OD600, basal, 24 h, primary screen (AID 1177);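 further: cultures grown under basal conditions with no added stressor; test concentration not given here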; conditions: S. cerevisiae RM11-1a growth, OD600, 24 h; higher = more signal, called active from +8 up or from −8 down
[17] = growth of efflux-deficient E. coli DRC39 – strain DRC39, OD650, 24 h, E. coli filamentation inducers, primary screen (AID 1178);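 further: growth measured as culture turbidity by optical density at 650 nm; test concentration not given here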; conditions: E. coli DRC39 acrAB, higher = more signal, called active from +8 up or from −8 down
[18] = growth of efflux-deficient E. coli DRC39 – strain DRC39, OD650, 48 h, E. coli filamentation inducers, primary screen (AID 1179);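 further: screen aims at cell division blockers that make cells filament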; conditions: E. coli DRC39 delta-acrAB growth, higher = more signal, called active from +8 up or from −8 down
[19] = viability profiling in RPMI8226 myeloma cells – cell-based, resazurin fluorescence, basal, 24 h, PK04 Diversity Set, profiling panel (AID 1180); conditions: higher = more signal;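 further: RPMI8826 multiple myeloma cell line at 5000 cells per well; test concentration not given here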
[20] = molecular target: E3 ubiquitin-protein ligase XIAP (Homo sapiens) (UniProt P98170); assay: small molecules binding XIAP protein – biophysical, small-molecule microarray, fluorescence 635 nm, primary screen (AID 1181); conditions: higher = more signal;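 further: score merges 667 nm emission and signal to noise over triplicate slides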
Sequence of E3 ubiquitin-protein ligase XIAP (Homo sapiens) (P98170 whole entry, looked up): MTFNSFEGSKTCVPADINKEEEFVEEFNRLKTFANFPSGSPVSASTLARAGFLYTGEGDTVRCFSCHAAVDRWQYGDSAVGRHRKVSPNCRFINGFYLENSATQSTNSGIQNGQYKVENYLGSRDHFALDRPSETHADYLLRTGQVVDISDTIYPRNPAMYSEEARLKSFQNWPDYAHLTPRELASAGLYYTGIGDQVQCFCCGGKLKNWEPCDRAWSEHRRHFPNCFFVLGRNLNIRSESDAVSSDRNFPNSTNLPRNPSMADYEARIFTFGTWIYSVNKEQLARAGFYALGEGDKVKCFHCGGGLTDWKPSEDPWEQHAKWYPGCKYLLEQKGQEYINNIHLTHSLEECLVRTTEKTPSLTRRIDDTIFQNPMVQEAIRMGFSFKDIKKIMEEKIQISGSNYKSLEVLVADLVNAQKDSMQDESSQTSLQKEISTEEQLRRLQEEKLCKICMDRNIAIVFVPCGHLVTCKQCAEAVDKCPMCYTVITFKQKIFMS

Compound	z-score [1]	z-score [2]	z-score [3]	z-score [4]	z-score [5]	z-score [6]	z-score [7]	z-score [8]	z-score [9]	z-score [10]	z-score [11]	z-score [12]	z-score [13]	composite z-score [14]	z-score [15]	z-score [16]	z-score [17]	z-score [18]	z-score [19]	composite z-score [20]
NC(=O)NCC#Cc1ccc2c(c1)[C@]1(C(=O)N2)[C@H](C(=O)N2CCN(c3ncccn3)CC2)[C@H]2C(=O)O[C@H](c3ccccc3)[C@H](c3ccccc3)N2[C@@H]1c1ccc(OCCO)cc1	0.0404	-0.33	-1.12	-0.444	0.86	-1.95	1.54 (inactive)	-0.504	-0.445	0.75 (inactive)	0.906	2.6 (inactive)	0.0294 (inactive)	-0.238 (inactive)	1.91 (inactive)	3.91 (inactive)	0.436 (inactive)	-0.114 (inactive)	0.0901	-0.202
C=C(COC)/C(=C/C[C@@H](OC(=O)c1ccncc1)c1ccccc1OCCO)c1cc(C(=O)OC)ccc1OC	2.37	-0.193	-0.11	-3.29	-1.63	1.35	-1.04 (inactive)	-0.735	-1.9	0.314 (inactive)	0.106	-1.35 (inactive)	-1.03 (inactive)	-4 (inactive)	0.825 (inactive)	0.0248 (inactive)	0.404 (inactive)	0.32 (inactive)	-1.35	-0.211
CO[C@H]1O[C@H](CO)[C@@H](OC(=O)c2ccc(Br)cc2)[C@@H]2OC(=O)[C@H](Cc3ccccc3)C/C=C/C[C@@H](Cc3ccccc3)C(=O)O[C@@H]12	1.77	0.863	0.857	-0.389	0.0226	-0.0867	-1.37 (inactive)	0.796	-0.823	-1 (inactive)	0.722	-2.04 (inactive)	-1.33 (inactive)	-0.854 (inactive)	-0.124 (inactive)	-1.42 (inactive)	1.74 (inactive)	2.16 (inactive)	0.425	0.154
CC(C)N1CC=CC23O[C@@H]4/C=C\CCCOC(=O)C4[C@H]2C(=O)N(CCCCCCO)[C@@H]3C1=O (stereo not given in full)	1.46	-0.377	0.922	1.49	0.0006	1.14	-0.0751 (inactive)	-0.659	1.23	1.51 (inactive)	0.95	-1.13 (inactive)	1.3 (inactive)	-0.475 (inactive)	-0.401 (inactive)	0.0759 (inactive)	1.62 (inactive)	1.93 (inactive)	0.708	0.0537
C=CCOC(=O)[C@H]1[C@@H]2C(=O)O[C@@H](c3ccccc3)[C@@H](c3ccccc3)N2[C@@H](c2ccc(OCCOC(=O)[C@H]3C[C@H]4C(=O)N[C@@H](CCCCNC(C)=O)C(=O)N4[C@H]3c3cccc(OCCO)c3)cc2)[C@]12C(=O)Nc1ccc(I)cc12	0.0973	1.5	-0.621	0.035	-0.665	-1.91	0.622 (inactive)	-0.676	-0.519	-0.342 (inactive)	-0.821	1.2 (inactive)	-0.682 (inactive)	1.34 (inactive)	2.63 (inactive)	1.59 (inactive)	-0.817 (inactive)	-1.2 (inactive)	-0.538	-0.0228
COc1ccc(CCNC(=O)[C@@]2(Cc3ccccc3I)c3ccccc3C(=O)N(Cc3ccccc3Cl)[C@H]2c2ccc(CO)cc2)cc1	-0.613	-0.073	-0.63	-3.36	-1.92	0.962	0.119 (inactive)	-0.0808	-0.413	0.109 (inactive)	-0.0135	-0.564 (inactive)	0.0755 (inactive)	-0.902 (inactive)	0.751 (inactive)	-0.377 (inactive)	-0.432 (inactive)	-0.638 (inactive)	-0.978	0.262
C=CCC(OC(C)=O)[C@@H]1[C@@H](N(Cc2ccc(-c3cccc(C(F)(F)F)c3)o2)C(=O)Cc2ccc(OC)cc2)c2cc(OCCCO)ccc2N1C(=O)Cc1ccc2ccccc2c1 (stereo not given in full)	0.553	1.78	0.73	-0.499	-1.14	1.94	-0.3 (inactive)	0.114	0.296	-0.674 (inactive)	-0.43	-0.753 (inactive)	0.0919 (inactive)	1.02 (inactive)	-0.628 (inactive)	0.132 (inactive)	0.532 (inactive)	0.279 (inactive)	-0.224	-0.0286
CC(C)[C@H]1NC(=O)[C@@]23C(=O)N[C@@H](Cc4ccccc4)C2[C@H](C)[C@@]2(C)O[C@H]2C3/C=C/CCC/C=C/CNC(=O)[C@H](Cc2ccccc2)NC1=O (stereo not given in full)	-0.315	0.532	0.304	-0.837	-1.6	1.18	-0.499 (inactive)	-0.157	1.84	-1.25 (inactive)	-1.15	-1.76 (inactive)	-0.457 (inactive)	0.112 (inactive)	-0.471 (inactive)	-0.201 (inactive)	-0.297 (inactive)	-0.786 (inactive)	0.0125	-0.039
